# Measured values taken from the supplement of paper PMC11383364.
# ± gives the standard deviation of the averaged measurements.
# System: SUM149
# Assay: percent difference in area under dose-response curve of relative cell number, RPMI vs HPLM; higher = drug relatively more effective in HPLM than RPMI (negative = less effective in HPLM)
# Conditions: treatment time: 72 h; dose range: 10-point, 1 nM to 20 µM; media compared: RPMI vs HPLM
row,SMILES,percent difference in area under dose-response curve [%]
1,S=c1[nH]cnc2nc[nH]c12 [Mercaptopurine],-43.4
2,CC(=O)O[C@@]12CO[C@@H]1C[C@H](O)[C@@]1(C)C(=O)[C@H](O)C3=C(C)[C@@H](OC(=O)[C@H](O)[C@@H](NC(=O)OC(C)(C)C)c4ccccc4)C[C@@](O)([C@@H](OC(=O)c4ccccc4)[C@H]21)C3(C)C [Docetaxel],-42.7
3,CN1CCN(c2nc(C3=C(c4c[nH]c5ccccc45)C(=O)NC3=O)c3ccccc3n2)CC1 [Sotrastaurin],9.13
4,O=C(O)Cc1cccc(OCCCN(Cc2cccc(C(F)(F)F)c2Cl)CC(c2ccccc2)c2ccccc2)c1,1.28
5,O=C(Nc1c[nH]nc1-c1nc2ccc(CN3CCOCC3)cc2[nH]1)NC1CC1,-10.6
6,CC1(COc2ccc3c(c2)ncn3-c2ccc3cccc(N4CCC(N)CC4)c3n2)COC1 [Crenolanib],-11.6
7,CCc1nc(N)nc(N)c1-c1ccc(Cl)cc1 [Pyrimethamine],33.6
8,Nc1nc(Cl)nc2c1ncn2[C@H]1C[C@H](O)[C@@H](CO)O1 [Cladribine],-12.6 ± 2.1
9,Cc1[nH]c(/C=C2\C(=O)Nc3ccc(S(=O)(=O)Cc4c(Cl)cccc4Cl)cc32)c(C)c1C(=O)N1CCC[C@@H]1CN1CCCC1,-10.1
10,COc1c(C)c2c(c(O)c1C/C=C(\C)CCC(=O)O)C(=O)OC2 [Mycophenolic_Acid],-8.4
11,Cn1cncc1[C@@](N)(c1ccc(Cl)cc1)c1ccc2c(c1)c(-c1cccc(Cl)c1)cc(=O)n2C [Tipifarnib],-21.7
12,CC[C@]1(O)C[C@@H]2CN(CCc3c([nH]c4ccccc34)[C@@](C(=O)OC)(c3cc4c(cc3OC)N(C)[C@H]3[C@@](O)(C(=O)OC)[C@H](OC(C)=O)[C@]5(CC)C=CCN6CC[C@]43[C@@H]65)C2)C1 [Vinblastine],-27.2
13,CC(NC(=O)c1ccccc1/N=C/c1c(O)ccc2ccccc12)c1ccccc1 (centres undefined) [Sirtinol],-4.04
14,Cn1c(=O)c(F)c(Nc2ccc(I)cc2F)c2c(=O)n(C[C@@H](O)CO)cnc21,-12.9
15,CCc1c2c(nc3ccc(OC(=O)N4CCC(N5CCCCC5)CC4)cc13)-c1cc3c(c(=O)n1C2)COC(=O)[C@]3(O)CC [Irinotecan],-12.2
16,Nc1ccn([C@@H]2O[C@H](CO)[C@@H](O)C2(F)F)c(=O)n1 [Gemcitabine],-24.6 ± 5.4
17,CC1(C)CCC2=C(O1)c1ccccc1C(=O)C2=O [beta_Lapachone],0.097

row,SMILES,percent difference in area under dose-response curve [%]
1,CN(C)CCOc1ccc(-c2nc(-c3ccncc3)c(-c3ccc4c(c3)CC/C4=N\O)[nH]2)cc1,-4.32
2,O=C(NCC1(c2nc(-c3ccccc3)cs2)CCOCC1)c1cccc(-c2noc(C(F)(F)F)n2)c1,0.481
3,CN1CCN(c2ccc3nc(-c4c(N)c5c(F)cccc5[nH]c4=O)[nH]c3c2)CC1 [Dovitinib],-0.391
4,CN(N=O)C(=O)N[C@@H](C=O)[C@@H](O)[C@H](O)[C@H](O)CO [Streptozotocin],-5.59
5,NC(=O)Nc1sc(-c2ccc(F)cc2)cc1C(N)=O,6.37
6,COc1cccc(-c2cc(F)ccc2[C@H]2Cc3nc(N)nc(C)c3C(=O)N2)n1,-28.8
7,COC1=C2C[C@@H](C)C[C@H](OC)[C@H](O)[C@@H](C)/C=C(\C)[C@H](OC(N)=O)[C@@H](OC)/C=C\C=C(/C)C(=O)NC(=CC1=O)C2=O [Geldanamycin],-5.2
8,CC(C)=CCC1=C(O)C(=O)c2ccccc2C1=O [Lapachol],10.9
9,Cc1cnc(Nc2ccc(OCCN3CCCC3)cc2)nc1Nc1cccc(S(=O)(=O)NC(C)(C)C)c1 [Fedratinib],-9.15
10,CC(C)(C)C(=O)Nc1ccc2c(c1)C(=O)C(=O)c1ccccc1-2,2.11
11,CCc1c2c(nc3ccc(OC(=O)N4CCC(N5CCCCC5)CC4)cc13)-c1cc3c(c(=O)n1C2)COC(=O)[C@]3(O)CC [Irinotecan_HCl_Trihydrate],-10.1
12,CS(=O)(=O)c1cccc(CNc2nc(Nc3ccc4c(c3)CCC(=O)N4)ncc2C(F)(F)F)c1,-3.53
13,Oc1ccc(/C=C/c2cc(O)cc(O)c2)cc1 [Resveratrol],-1.11
14,CC(=O)O[C@]1(C(C)=O)CC[C@H]2[C@@H]3C[C@H](C)C4=CC(=O)CC[C@]4(C)[C@H]3CC[C@@]21C [Medroxyprogesterone_acetate],0.646
15,O=C(Nc1ccccc1-c1cn2c(CN3CCNCC3)csc2n1)c1cnc2ccccc2n1,-8.03
16,Cc1ccc(-n2nc(C(C)(C)C)cc2NC(=O)Nc2ccc(OCCN3CCOCC3)c3ccccc23)cc1,-3.95
17,Cc1cn(-c2cc(NC(=O)c3ccc(C)c(Nc4nccc(-c5cccnc5)n4)c3)cc(C(F)(F)F)c2)cn1 [Nilotinib],-3.16
